Sampled rows, rich in hits. Any-hit rate of the full collection: about 7.5%.
Rab9 promoter act: qHTS Assay for Rab9 Promoter Activators. hit rate 2.8% among 320,000. Huh7 Rab9 promoter-luciferase reporter, luminescence, 24 h. Potency, µM (doses to about 9.22 µM), inactives show top-dose activation, negative = inhibition, actives largely listed as activators; further: % of control where 0% means no effect; nearly all actives have a fitted effect of over 60% in size
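Huh7 reporter line, Rab9 promoter upstream of luciferase. Compound exposure 24 h at 37 °C in reduced-serum medium with 10% FBS. Read-out: luminescence.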
NPC1 promoter act: qHTS Assay for NPC1 Promoter Activators | Huh7 NPC1 promoter luciferase reporter, 24 h | Potency, µM (highest dose often 9.22 µM), inactives show at the top dose activation, most hits filed as activators | hit rate 2.4% among 320,000 | AID 485313, 2010; further: % of control where 0% means no effect; nearly all actives have a fitted effect of over 60% in size
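In 1536-well qHTS, Huh7 cells harboring an NPC1 promoter–luciferase construct received compound for 24 h; activation was quantified by luminescence following luciferase reagent addition.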
Luc counter: Counterscreen for Luciferase (Kinase-Glo TM) Inhibition. Kinase-Glo luciferase, ATP luminescence, 8 min. Potency, µM (highest dose often 38.3 µM), without a hit: top-dose activity change, negative = inhibition, usual class: inhibitors. hit rate 0.28% among 200,000. AID 1379, 2008; further: on the % scale 0 is the no-effect control and ±100 the full control effect; nearly all actives have a fitted effect of over 60% in size
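Inhibition of Kinase-Glo luciferase light generation was assessed at 10 uM ATP in pH 7.2 imidazole buffer, with luminescence measured after eight minutes at ambient temperature.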
ELG1 genotox: qHTS screen for small molecules that induce genotoxicity in human embryonic kidney (HEK293T) cells expressing luciferase-tagged ELG1 | HEK293T ELG1-luciferase reporter, luminescence, 16 h | Potency, µM (titrated, usually from 46 µM), without a hit: at the top dose activity change, positive = activation, actives largely listed as activators | hit rate 1.3% among 330,000 | AID 504466, 2011; further: % of control where 0% means no effect; nearly all actives have a fitted effect of over 60% in size
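Step 1: seed 2,000 HEK293T ELG1-luciferase cells per well. Step 2: add compound or DMSO, incubate 16 hr at 37 °C. Step 3: ONE-Glo, 30 min at room temperature, read luminescence.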
SMN2 splice up: qHTS Assay for Enhancers of SMN2 Splice Variant Expression; HEK293 SMN2-luciferase splicing reporter, luminescence, 30-36 h; Potency, µM (top dose mostly 46.1 µM), inactives show top-dose activity change, positive = activation, usual class: activators; hit rate 2.8% among 210,000; AID 1458, 2008; further: % of control where 0% means no effect; nearly all actives have a fitted effect of over 55% in size
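HEK293 cells carry an SMN2 minigene-luciferase reporter in which exon 7 inclusion puts luciferase in frame. Cells were seeded at 2000 cells/well, attached for 10-12 hours, then exposed to compounds for 30-36 hours at 37C before ONE-Glo luminescence.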
FLuc counter: qHTS profiling assay for firefly luciferase inhibitor/activator using purifed enzyme and Km concentrations of substrates (counterscreen for miR-21 project) | Luciferin 4-monooxygenase (Photinus pyralis), P08659 | purified FLuc, Km substrates, luminescence inhibition | Potency, µM (highest dose often 57.5 µM), for the others: top-dose activity change, negative = inhibition, actives largely listed as inhibitors | hit rate 6.9% among 360,000;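 further: plate controls were vehicle for no effect and reference inhibitor for full effect; nearly all actives have a fitted effect of over 55% in size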
Target sequence (P08659 whole entry, looked up): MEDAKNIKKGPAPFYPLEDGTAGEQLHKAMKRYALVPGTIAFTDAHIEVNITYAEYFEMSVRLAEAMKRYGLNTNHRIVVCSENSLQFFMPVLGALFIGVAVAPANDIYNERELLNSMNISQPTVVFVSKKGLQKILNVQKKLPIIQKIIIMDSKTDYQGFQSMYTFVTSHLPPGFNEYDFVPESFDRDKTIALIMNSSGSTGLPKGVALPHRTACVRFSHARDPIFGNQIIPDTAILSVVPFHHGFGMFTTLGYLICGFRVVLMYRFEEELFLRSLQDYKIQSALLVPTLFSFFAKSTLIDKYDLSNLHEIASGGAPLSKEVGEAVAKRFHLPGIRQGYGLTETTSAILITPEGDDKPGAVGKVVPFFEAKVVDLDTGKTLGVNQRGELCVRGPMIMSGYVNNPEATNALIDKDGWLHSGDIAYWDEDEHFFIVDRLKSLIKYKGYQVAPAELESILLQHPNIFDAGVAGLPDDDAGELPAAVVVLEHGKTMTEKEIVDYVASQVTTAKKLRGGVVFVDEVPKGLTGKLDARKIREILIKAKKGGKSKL
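Purified P. pyralis luciferase (10nM final) with 10uM D-luciferin and 10uM ATP (Km levels) in 50mM Tris acetate pH 7.5, 10mM Mg acetate, 0.01% Tween-20, 0.05% BSA; qHTS 6-point titration, ~60 µM downward; luminescence read.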
* marks the source's active call; other numbers are inactive results; u = inconclusive; x = no result shown; [ ] = another dose, or the depositor's remark. The call rests on the fitted dose curve; in most records, active means well fitted curve in the direction sought with a large enough effect; inconclusive means small, poorly fitted or top-dose-only effect, or another doubt; inactive means no such curve, though single readings can be large; an effect the other way counts as inactive or inconclusive. Potency means the concentration at half of the fitted maximal effect.

SMILES | Rab9 promoter act | NPC1 promoter act | Luc counter | ELG1 genotox | SMN2 splice up | FLuc counter
CCOc1ccccc1NS(=O)(=O)c1c(C)noc1C | 2.2% | 2.6% | -1.6% | 23.1µM* | 28.5% | -3.4%
CCOC(=O)c1c(C)oc2c1c1c(c3ccccc32)OCN(Cc2cccnc2)C1 | 4.5% | 2.7% | -3.5% | 14.6µM* | -73.3% | 26.9µM*
Cc1ccc(S(=O)(=O)Nc2cccc(S(=O)(=O)Nc3ccccc3C(=O)O)c2)c(C)c1 | x | x | x | 1.0% | x | x
N#C/C(=N\Nc1ccccc1F)C(=N)N1CCCCC1 | 1.58µM* | 3.16µM* | 0.0% | 20.6µM* | 11.2µM* | 12µM*
COc1cc(/C=c2\sc3nc(-c4ccncc4)nn3c2=O)ccc1OC(C)=O | -2.7% | 0.4% | 3.6% | 3.9% | 12.1% | 2.69µM*
COc1ccc(N/N=C(\C#N)C(=N)SCc2ccccc2)cc1 | -7.9% | -3.8% | -4.0% | -12.1% | -5.4% | 26.9µM*
Cc1cc(C)c2c(=O)cc(C(=O)NCc3ccc(S(N)(=O)=O)cc3)oc2c1 | x | x | x | x | 18.7% | 0.8%
O=c1c(N2CCc3ccccc3C2)csc2ccc(Br)cc12 | x | x | x | x | x | 9.53µM*
COc1ccc(C(=O)N2CCN(C(=O)COc3ccc(C)cc3)CC2)cc1OC | x | x | x | x | -12.5% | 15.1µM*
CCCN1CCC(=O)N([C@H](CSc2ccc(C)cc2)c2ccccc2)CC1 | u | u | x | 11.0% | x | 15.1µM*
O=[N+]([O-])c1ccccc1CSc1nc2ccccc2o1 | u | u | -4.3% | u | 20µM* | 19µM*
CCN(CC)C(=O)[C@H]1C[C@H](CC(=O)NCc2cccc(C(F)(F)F)c2)C(=O)N2CCc3c([nH]c4cc(-c5ccco5)ccc34)[C@]12C | x | x | x | -0.5% | x | x
COc1ccc(N=C2S/C(=C\c3cc(C)n(C)c3C)C(=O)N2C)cc1 | 0.2% | -4.3% | -2.4% | 10.3% | -13.7% | 0.4%
COCCNC(=O)/C(C#N)=C/c1ccc(C(=O)O)cc1 | 0.4% | -2.6% | 1.3% | -1.8% | -1.7% | 3.5%
CN(CC(=O)Nc1ccccc1Br)C(=O)CCC1CCCC1 | u | u | x | u | x | 19µM*
O=C(c1cc(-c2ccc3c(c2)OCO3)on1)N1CCOCC1 | 0.631µM* | 0.398µM* | -24.5% | 0.581µM* | 0.501µM* | 1.51µM*
Cc1ccc(NS(=O)(=O)c2ccc(C(=O)NCc3cccnc3)cc2)cc1 | 7.2% | 17.0% | x | u | x | 21.3µM*
CC(=O)Nc1cccc(NC(=O)Nc2cccc(F)c2)c1 | 2.9% | 5.5% | x | 9.3% | x | 9.53µM*
COc1cccc(NC(=O)c2oc3ccccc3c2NC(=O)c2cc3ccccc3o2)c1 | x | x | x | x | 1.1% | u
O=C(/C=C/c1ccco1)Nc1ccc(CN2CCOCC2)cc1 | 2.82µM* | 1.41µM* | x | u | x | 6.01µM*
CC1CCN(S(=O)(=O)c2ccc(C(=O)Nc3ccccn3)cc2)CC1 | 22.0% | u | x | 20.6µM* | x | u
O=C(CSc1nnc2n1CCCCC2)Nc1ccc(N2CCOCC2)cc1 | -1.8% | 0.9% | x | 2.1% | x | 16.9µM*
Cc1[nH]c2ccc(C(=O)N3CCN(Cc4ccccc4)CC3)cc2c1C | 2.9% | 15.7% | x | 1.8% | x | 6.01µM*
O=C(CSc1nc2[nH]ncc2c(=O)n1-c1ccccc1Br)NCc1ccccc1Cl | -3.9% | -7.6% | -0.2% | -2.0% | 5.3% | 0.4%
CC(C)C(=O)Nc1cccc(-c2nc3ccccc3c(=O)o2)c1 | 0.7% | -0.7% | 0.5% | 2.7% | -2.6% | u
SMILES | Rab9 promoter act | NPC1 promoter act | Luc counter | ELG1 genotox | SMN2 splice up | FLuc counter
CC1=C(c2ccccc2)[N+](=O)C2(CCCC2)N1[O-] | -5.1% | -0.6% | 11.7% | 1.6% | -1.9% | 2.8%
Cc1cccc(C(=O)NCC(=O)OCC(=O)N2CCc3ccccc32)c1 | 1.0% | -3.8% | -1.1% | 0.0% | -0.9% | -19.6%
CC(C)C(=O)Nc1ccc(NC(=O)c2ccccn2)cn1 | 0.562µM* | 0.708µM* | x | u | x | 6.75µM*
O=C(N/N=C/c1ccccc1F)c1csc2c1CCCC2 | 1.26µM* | 1.12µM* | -4.7% | u | 8.91µM* | 2.69µM*
O=C(CNC(=O)c1ccccc1)NCC(=O)OCC(=O)c1ccc(F)cc1 | -2.4% | -3.7% | -7.5% | 1.0% | 22.6% | 2.4%
COc1ccccc1N/N=C/c1c(CO)cnc(C)c1O | -6.1% | -2.8% | -0.9% | 8.2% | -11.6% | 13.5µM*
CC(C)CN(CCNC(=O)c1cn(C)c2ccc(S(=O)(=O)N3CCCCCC3)cc2c1=O)CC(C)C | x | x | x | x | 7.2% | -1.1%
CN(N=O)c1ccc(/C=C\c2ccnc3ccccc23)cc1 | x | x | -6.6%[7.66 µM] | x | 0.0%[9.22 µM] | x
CSc1ccc(-c2cc(=O)c3ccccc3o2)cc1 | u | 23.7% | 4.0% | 9.2µM* | 11.2µM* | 4.78µM*
CSc1ccccc1C(=O)NC1CCCc2ccccc21 (stereo not given) | 0.9% | -1.4% | x | -12.8% | x | -0.5%
O=C(/C=C\NCC(=O)c1ccccc1)c1ccc(F)cc1 | 25.6% | 19.7% | -1.1% | 10.0% | -14.4% | 13.5µM*
Cc1cc(NC(=O)c2nn3cccnc3c2Cl)no1 | 1.41µM* | 1.78µM* | -7.4% | u | 10µM* | 10.7µM*
CC(=O)Nc1cccc(-c2nc3ccccc3s2)c1 | 2.24µM* | u | -3.4% | u | 12.6µM* | 9.53µM*
CCOC(=O)c1ccc(N/C=C/C(=O)c2ccc(OC)cc2)cc1 | 0.8% | -1.5% | -5.6% | 7.4% | -8.8% | -0.4%
O=C(CSc1nnc(-c2ccccc2Cl)o1)Nc1ccc2c(c1)OCCO2 | u | 29.2% | -2.0% | u | 14.1µM* | u
Cc1ccc(C(=O)Nc2ncn[nH]2)cc1 | 10.7% | -2.9% | x | 9.0% | x | u
CCOC(=O)CCNC(=O)N1CCCC(C(=O)c2cccc(OC(C)C)c2)C1 (stereo not given) | -4.3% | 0.7% | x | -9.5% | x | 2.6%
CNS(=O)(=O)c1cccc(C(=O)OCC(=O)c2cc(C)n(CC3CCCO3)c2C)c1 (stereo not given) | 2.82µM* | 2.51µM* | x | u | x | 1.35µM*
COc1ccc(C(=O)Nc2cccc(OC(=O)c3ccco3)c2)cc1 | u | u | x | 4.61µM* | x | 13.5µM*
Cc1ccc2[nH]c(O)c(N=NC(=O)c3ccc(NS(=O)(=O)c4cccs4)cc3)c2c1 | 0.3% | 1.7% | x | -3.7% | x | 5.36µM*
CCNC(=O)CC1SC(=Nc2cccc3ccccc23)N(C)C1=O (stereo not given) | 0.8% | -7.1% | 2.2% | 2.7% | 10.2% | -0.1%
C[C@@H](C(=O)NCc1cccc2ccccc12)[C@H]1C[C@]1(C)[C@H](NC(=O)OCc1ccccc1)c1ccccc1 | x | x | 0.8% | x | -22.1% | x
Cc1ccn2c(c1)nc(=O)c1cc(S(=O)(=O)N3CCC(C)CC3)c(Cl)cc12 | x | x | x | x | 6.0% | -0.6%
Cc1cccc(C)c1NC(=O)c1csc2c1CCCC2 | x | x | x | x | -4.1% | -2.8%
CC1=NN(c2ccccc2)C(=O)/C1=C/c1c(O)n(-c2ccc(F)cc2)[nH]c1=O | 19.3% | 24.7% | -1.1% | u | -3.2%[1.84 µM] | 0.601µM*
